Results on one compound are retold here after PubChem BioAssay AID504400 (The Scripps Research Institute Molecular Screening Center, 2011).

The test has as its system Rolipram. Briefly: CYP450 and receptor off-target profile – biochemical, Ricerca HitProfilingScreen, selectivity assay for S1P4 agonist project, late-stage follow-up (AID 504400). Particulars: Ricerca radioligand binding/enzyme panel plus CYP450, at 10 µM, stronger effect = higher value.

Values without a mark were called inactive. No rule for the calls is given here.

In general, inhibition refers to the relative decrease from the control value, in per cent. As for `Clc1ccc(OCCOc2ccc(Br)nc2Br)c(Cl)c1`, the inhibition was -3%.
